Compounds with a hit are over-represented: about 3% of the library has one in this group of screens.
BCR signal inh: blocks chronic active B-cell receptor signaling | ABC-DLBCL IkBa-CBG/CBR reporter, luminescence ratio, 4 h | Potency, µM (top dose mostly 46.1 µM), for the others: at the highest dose activity change, negative = inhibition, hits mostly inhibitors | hit rate 0.05% among 340,000; active means well fitted inhibition curve with a large enough effect in the signal ratio, with a control signal flat, not every such curve was filed as active; inconclusive means small, poorly fitted or top-dose-only effect, or effect the other way, or a change in a side signal; the % refers to the signal ratio;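 further: potency means the concentration at half of the fitted maximal effect; plate controls were basal doxycycline-induced cells for no effect and cells given 10 µM MG132 for full effect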
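Doxycycline induced both beetle luciferases in TMD8 lymphoma cells; IKK-driven degradation limits the IkappaBalpha-fused green signal, while red luminescence normalises for cell number and nonspecific effects. Compounds tested up to 46 uM, 4 hrs.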
hERG WT inh: KCNH2 (human, wildtype) channel inhibition; Q12809; U2OS, BacMam KCNH2, thallium flux FluxOr; active compounds read low; activity change, % at 1.84 µM; hit rate 0.37% among 340,000; AID 720551;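 active means maximum activity change below -70%; inconclusive means maximum activity change between -70% and -50%; inactive means maximum activity change above -50%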; further: on the % scale 0 is the no-effect control and ±100 the full control effect
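U2OS cells were transduced with wild-type KCNH2 virus (2.03 x 10^8 / mL) for 4 h at room temperature, then cultured overnight at 37 C. Thallium flux was read with FluxOr dye. Rate constants were normalized to DMSO controls.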
KCNH2 3.1 inh: inhibitors of human KCNH2 3.1 potassium channel isoform; U2OS KCNH2 3.1, thallium flux FluxOr; active compounds read low; activity change, % (tested at about 1.8 µM); hit rate 0.95% among 340,000;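 active means maximum activity change below -70%; inconclusive means maximum activity change from -70% to -50%; inactive means maximum activity change above -50%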;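 further: thallium influx rate constant from kinetic fluorescence after stimulation buffer; on the % scale 0 is the no-effect control and ±100 the full control effect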
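Measured as rate of thallium-driven FluxOr signal in transduced U2OS cells carrying the 3.1 channel, read kinetically for 2 min upon stimulation; values are rate constants scaled to DMSO control wells.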
ClpP mod: qHTS Assay for Activators of ClpP; purified B. subtilis ClpP, FRET peptide cleavage, 20 min; hit rate 1.9% among 340,000; Potency, µM (titrated, usually from 57.5 µM), for the others: at the top dose activity change, negative = active; ATP-dependent Clp protease proteolytic subunit (Bacillus subtilis (strain 168)), P80244; active means well fitted falling curve with a large enough effect; inconclusive means small, poorly fitted or top-dose-only effect; inactive means no such curve, though single readings can be large or run the other way; further: potency means the concentration at half of the fitted maximal effect; the source files actives as falling curves though it sought activators and does not explain the sign; nearly all actives have a fitted effect of over 65% in size
Target sequence (P80244 whole entry, looked up): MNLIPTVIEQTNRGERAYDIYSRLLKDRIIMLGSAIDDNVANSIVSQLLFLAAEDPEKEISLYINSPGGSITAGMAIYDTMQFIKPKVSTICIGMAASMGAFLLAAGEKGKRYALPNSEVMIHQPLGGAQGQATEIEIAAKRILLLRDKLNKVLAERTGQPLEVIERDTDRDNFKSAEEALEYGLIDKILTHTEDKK
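Purified B. subtilis ClpP, 10 microg/mL final in Tris/HCl pH8 with KCl, BSA, glycerol and Tween-20, cleaved an Abz/nitrotyrosine-quenched decapeptide. Fluorescence (ex 320, em 430) was read at 0 and 20 min at room temperature. Delta was normalized to 5.8 microM ADEP and DMSO/no-enzyme controls.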
ALOX12 inh: blocks human arachidonate 12S-lipoxygenase. P18054. purified 12hLO, xylenol orange hydroperoxide absorbance. Potency, µM (doses to about 108 µM), inactives show at the top dose activity change, negative = inhibition, hits mostly inhibitors. hit rate 1.1% among 580,000. AID 1671190; active means well fitted inhibition curve with a large enough effect; inconclusive means small, poorly fitted or top-dose-only effect, or another doubt; inactive means no such curve, though single readings can be large or run the other way; further: potency means the concentration at half of the fitted maximal effect; on the % scale 0 is the no-effect control and ±100 the full control effect
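Hydroperoxide product was detected by ferrous iron/xylenol orange as the 573 to 405 nm absorbance ratio. Arachidonic acid at 40 uM (final) was turned over for 30 min at room temperature by 150 nM human 12hLO, pH 7.0 Hepes buffer, after 15 min compound preincubation.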
LDHA inh: LDHA (human) enzyme inhibition. activity change, % (values are at about 110 or 230 µM). hit rate 0.15% among 480,000. purified LDHA, NADH/diaphorase-resazurin fluorescence; active compounds read low. P00338; in the data active means activity change below about -30%; inconclusive means mostly about -25% to -30%;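 further: plate controls were DMSO wells for no effect and wells without enzyme for full effect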
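Human LDH5 at 2 nM final in Tris HCl pH 7.4 with 0.06 mM NADH and 0.2 mM pyruvate, reacted 5 minutes at room temperature. Remaining NADH coupled via diaphorase/resazurin; resorufin fluorescence read at 0 and 20 minutes, normalized to enzyme-free and DMSO wells.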
The depositor's hits bear a star; u = inconclusive; x = not tested or not shown; ! = not confirmed by another sample; [ ] = remark or other dose.

SMILES	BCR signal inh	hERG WT inh	KCNH2 3.1 inh	ClpP mod	ALOX12 inh	LDHA inh
COc1ccc(Cn2nnnc2C(c2cc3cccc(C)c3[nH]c2=O)N2CCOCC2)cc1 (stereo not given)	-4%	3	-1	-20%	-26%	7
CCN1CCN(C(=O)c2ccc(Cn3c(=O)[nH]c4cc(OC)c(OC)cc4c3=O)cc2)CC1	-13%	-5	-10	16µM*	-4%	-1
O=C(Nc1ccc(Cl)cc1)[C@@H]1[C@@H]2C(=O)N(c3ccc4ccccc4c3)C(=O)[C@@H]2[C@H]2C=CC=NN21	u	-3	-13	-2%	18µM*	9
O=C(CC(=O)c1cccc(Cl)c1)c1cccc(Cl)c1	x	x	x	x	u	0
O=C(CN1CCCCC1)Nc1ccc(S(=O)(=O)N2CCCCCC2)cc1	4%	55	-83*	-1%	-4%	-10
Cc1ccccc1C(=O)N1CCC(c2nn(-c3ccc(Cl)cc3)c(=O)[nH]2)CC1	x	x	x	x	45µM*	x
CCCNC(=O)C1CN(C(=O)c2nn(-c3ccccc3)c(=O)c3ccccc23)c2ccccc2O1 (stereo not given)	x	x	x	x	u	5
CN(CC(=O)NC1(C#N)CCCCCC1)Cc1ccc(C(F)(F)F)cc1	x	x	x	x	10%	9
S=c1[nH]c(-c2cccc(Cl)c2)cs1	x	x	x	x	8.9µM*	-8
O=C(NCCCn1ccnc1)c1cn(-c2ccccc2)nc1-c1ccc(F)cc1	3%	34	-11	-5%	0%	-4
c1ccc(C(c2nnnn2C2CCCC2)N2CCCCCC2)nc1 (stereo not given)	7%	-14	0	22µM*	2%	-2
CCOC(=O)c1cc(-c2ccccn2)nc2c1c(=O)[nH]c(=O)n2C	x	x	x	x	u	17
COc1cc(/C=N/Nc2nc(Nc3ccc(C)cc3)nc(-n3nc(C)cc3C)n2)cc(OC)c1OC	u	-30	-14	28µM*	-17%	-18
Cc1cccn2c(CNC3CCCc4ccccc43)c(C(=O)N3CCCCC3)nc12 (stereo not given)	0%	-3	-182*	-5%	-4%	1
CCc1cc2c(=O)c(Oc3ccccc3)c(C)oc2cc1O	u	-2	2	7.9µM*	-5%	-2
CCOc1ccc(OCCCCNC(C)(C)C)cc1	-8%	10	5	0%	u	-16
O=S(=O)(Nc1nc2ccccc2nc1Nc1ccc2c(c1)OCO2)c1ccccc1	-5%	6	-96*	2%	-19%	-3
CCOc1ccccc1NC(C)C(=O)N(C)Cc1cccc(F)c1 (stereo not given)	x	x	x	x	-3%	2
CCOc1ccc(CC(=O)N/N=C/c2cccnc2)cc1	-18%	-1	9	16µM*	135%	-6
c1cc2nc(C3CCCCC3)[nH]c2cn1	x	x	x	x	34%[176 µM]	x
CC[n+]1c(C)ccc2cc(C)ccc21	x	x	x	x	5.6µM*	0
CC1(C)CC2CC(C)(CN2C(=O)COC(=O)CNC(=O)c2ccc(Cl)c(Cl)c2)C1 (stereo not given)	2%	1	-9	25µM*	-5%	-3
CCc1ccc(CN(C)C(=O)CC2C(=O)NCCN2Cc2ccoc2)cc1 (stereo not given)	8%	9	-85*	-2%	0%	-3
Cc1ccc(-c2noc(-c3ccc(Br)o3)n2)s1	x	x	x	x	u	1
OC1(CN2CCN(c3cnccn3)CC2)CNCCOC1 (stereo not given)	x	x	x	x	10µM*	x
SMILES	BCR signal inh	hERG WT inh	KCNH2 3.1 inh	ClpP mod	ALOX12 inh	LDHA inh
CCCCNc1c2c3c(cccc3n(C)c1=O)C(=O)c1ccccc1-2	-13%	-8	-3	1%	x	4
C#CC1(O)CC(C)N(C)CC1C (stereo not given)	x	x	x	x	1%	4
Cc1ccccc1-n1c(SC(C)C(=O)c2ccc(F)c(F)c2)nnc1N1CCOCC1 (stereo not given)	x	x	x	x	u	12
Cn1c(C(=O)N[C@@H]2COCC[C@H]2Oc2ccc(C#N)cc2)cc(=O)n(C)c1=O	x	x	x	x	12%	x
Cc1nc(CCNC(=O)Cc2ccsc2)no1	x	x	x	x	35µM*	x
Cc1ccc(CN[C@@H]2CO[C@H](CNS(=O)(=O)c3ccc(C)cc3)[C@H]2O)cc1	x	x	x	x	28µM*	x
CCC(=O)C1=C(c2ccc(Cl)c(Cl)c2)N(C(=O)CC)n2cnnc2S1	x	x	x	x	-8%	2
CC/C(C)=N\NC(=O)CNC(=O)c1ccc(Cl)cc1Cl	13µM*	15	x	x	2%	1
Cc1cc(C)c2[nH]c(C(=O)NCc3ccc(C(=O)N(C)C)o3)c(C)c2c1	x	x	x	x	-64%	x
O=c1c2sc(-c3ccccc3)cc2nc2n1CCC2	u	-13	14	22µM*	0%	-10
CC1=C(C(=O)N2CCOCC2)C(c2ccccc2F)C2=C(CCCC2=O)N1 (stereo not given)	5%	-3	4	25µM*	-2%	6
COc1ccc(CN(C(=O)c2ccc(S(=O)(=O)N(C)C)cc2)C(C)Cc2cccs2)cc1 (stereo not given)	x	x	x	x	2%	2
CCOc1ccc(NC(=O)c2cc3cc(OCC)ccc3n2C)cc1	x	x	x	x	57%	15
Cc1cccc(NNC(=O)C(=O)NNc2cccc(C)c2)c1	u	-5	26	2%	1.4µM*	-3
CCC(C)NC(=O)CSC1=Nc2ccccc2C2=NC(CC(=O)NCc3ccc(F)cc3)C(=O)N12 (stereo not given)	2%	-7	5	32µM*	-9%	-3
COc1cc2c(cc1OC)C(=O)CCC2	x	-3	-5	28µM*	-14%	-1
CCOC(=O)Cc1csc(NC(=S)NC(=O)c2ccccc2)n1	u	3	1	-1%	-11%	4
Cc1cccc(C)c1N1C(=O)C(CCc2ccccc2)N(C(=O)c2ccc(F)cc2)c2ccccc21 (stereo not given)	x	x	x	x	8%	x
COc1cc(OC)cc(C(=O)NC(=S)NNC(=O)c2cnccn2)c1	5%	-37	15	1%	50µM*	-2
O=C(NCCc1c[nH]c2ccccc12)c1ccc(-c2ccccc2)cc1	x	x	x	x	u	2
Cc1ccc(C(=O)/C=C/c2ccc(-c3ccc(C)c(Cl)c3)o2)cc1	x	x	x	x	14µM*	-22
Cc1ccc2nc(C)c(C(=O)N(C)C(C)c3ccccc3)cc2c1 (stereo not given)	x	x	x	x	u	-10
Fc1ccc(Cn2cccc2C2=NC(c3ccccc3)CO2)cc1 (stereo not given)	u	-10	-8	20µM*	-15%	0
C[C@H]1CN([C@@H](C)CO)C(=O)CCCn2cc(nn2)CO[C@@H]1CN(C)S(=O)(=O)c1ccc2c(c1)OCCCO2	x	-3	1	-2%	1%	-8

Screening results: PubChem, National Center for Advancing Translational Sciences (NCATS)
